Source: PubChem BioAssay
HP1b binding inh = HTS for Inhibitors of HP1-beta Chromodomain Interactions with Methylated Histone Tails | 390,000 tested, 0.56% active | Potency, µM (highest dose often 114 µM), actives largely listed as inhibitors | AlphaScreen HP1-beta / biotin-H3K9me3 peptide binding | AID 540317, 2011 | Chromobox protein homolog 1 (Homo sapiens), P83916; also: nearly all actives have a fitted effect of over 70% in size
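HP1-beta protein (50 nM final) preincubated 30 min at room temperature with biotinylated H3(1-18)K9me3 peptide (50 nM) in PBS pH 7.4, 0.01% Tween-20, then compound added for 30 min. AlphaScreen streptavidin donor/nickel chelate acceptor beads (10 ug/mL final), 30 min dark, luminescence read.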
JMJD2A Tudor inh = qHTS Assay for Inhibitors of JMJD2A-Tudor Domain. Lysine-specific demethylase 4A (Homo sapiens), O75164. AlphaScreen JMJD2A-Tudor / H3K4me3 peptide binding. Potency, µM (series often up to 114 µM), actives largely listed as inhibitors. 390,000 tested, 4.4% active; also: nearly all actives have a fitted effect of over 50% in size
VDR inhibitor = Inhibitors of the vitamin D receptor (VDR): qHTS; Vitamin D3 receptor (Homo sapiens), P11473; VDR-SRC2-3 peptide fluorescence polarization, 2 h; Potency, µM, usual class: inhibitors; 400,000 tested, 0.93% active; AID 504847, 2011
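The screen uses fluorescence polarization to detect compounds that interfere with recruitment of the SRC2-3 coactivator peptide to VDR; plates are read after 2 h at room temperature.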
L3MBTL1 inh = qHTS Assay for the Inhibitors of L3MBTL1 | Lethal(3)malignant brain tumor-like protein 1 (Homo sapiens), Q9Y468 | AlphaScreen L3MBTL1–H3K9me1 peptide binding | Potency, µM (titrated, usually from 57.1 µM), hits mostly inhibitors | 230,000 tested, 0.66% active | AID 485360, 2010; also: nearly all actives have a fitted effect of over 60% in size
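AlphaScreen proximity signal between nickel-chelate acceptor and streptavidin donor beads (final 10 ug/mL) reports binding of 50 nM L3MBTL1 to 75 nM biotin-H3 K9me1 peptide; complex incubated with compounds 30 min at room temperature; cefsulodin titration as control.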
PLK1 PBD inh = qHTS for Inhibitors of PLK1-PDB (polo-like kinase 1 - polo-box domain): Primary Screen | Plk1 PBD binding of FITC phosphopeptide, fluorescence polarization | Potency, µM, actives largely listed as inhibitors | 360,000 tested, 2.8% active | AID 720504, 2013; also: series mostly up to about 57 µM; nearly all actives have a fitted effect of over 65% in size
Target sequence (P53350 whole entry, looked up, the tested form may be a part): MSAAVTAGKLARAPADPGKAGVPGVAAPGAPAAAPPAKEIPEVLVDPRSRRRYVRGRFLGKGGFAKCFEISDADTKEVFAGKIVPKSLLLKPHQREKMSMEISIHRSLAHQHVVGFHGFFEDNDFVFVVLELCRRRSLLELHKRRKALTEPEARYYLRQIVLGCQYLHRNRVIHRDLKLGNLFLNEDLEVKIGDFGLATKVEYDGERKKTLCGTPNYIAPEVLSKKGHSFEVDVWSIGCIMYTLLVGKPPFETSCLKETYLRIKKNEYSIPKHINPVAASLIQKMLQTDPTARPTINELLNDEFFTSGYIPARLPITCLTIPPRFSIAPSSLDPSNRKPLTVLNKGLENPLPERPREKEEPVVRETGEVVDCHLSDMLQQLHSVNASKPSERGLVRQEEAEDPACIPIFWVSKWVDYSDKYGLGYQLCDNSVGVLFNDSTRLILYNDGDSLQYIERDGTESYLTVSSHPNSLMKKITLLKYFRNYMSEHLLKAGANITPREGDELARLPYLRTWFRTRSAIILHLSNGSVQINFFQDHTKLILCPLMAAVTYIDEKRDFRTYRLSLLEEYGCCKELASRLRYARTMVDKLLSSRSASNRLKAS
BAZ2B block = qHTS Assay for Inhibitors of BAZ2B. AID 504333, 2011. 360,000 tested, 4.4% active. AlphaScreen BAZ2B-H3K14Ac peptide displacement. Bromodomain adjacent to zinc finger domain protein 2B (Homo sapiens), Q9UIF8. Potency, µM (series often up to 114 µM), hits mostly inhibitors; also: nearly all actives have a fitted effect of over 60% in size
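In this displacement format the biotinylated H3(5-23) peptide acetylated at Lys14 serves as ligand at 50 nM, with BAZ2B at 50 nM in PBS pH 7.4 containing 0.01% Tween-20. Donor and acceptor beads are 10 ug/mL final.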
A number is an active result; – = inactive; ? = inconclusive; · = no result given; ! = not active in a repeat. Shown are actives, neighbours in structure and some others; about 6.9% of the full set was active somewhere. Calls follow the shape of the dose curve; as a rule, active = well fitted curve in the direction sought with a large enough effect; inconclusive = small, poorly fitted or top-dose-only effect, or another doubt; inactive = no such curve, though single readings can be large; an effect the other way counts as inactive or inconclusive.

SMILES	HP1b binding inh	JMJD2A Tudor inh	VDR inhibitor	L3MBTL1 inh	PLK1 PBD inh	BAZ2B block
N#CC(=C1Nc2ccccc2N1)S(=O)(=O)c1ccccc1	–	25.1µM	50.1µM	–	3.36µM	–
COc1ccc(C2(CNC(=O)c3cccc([N+](=O)[O-])c3)CCOCC2)cc1OC	–	56.2µM	?	–	15µM	–
CCN(CC1COc2ccccc2O1)C(=S)Nc1ccccc1 (centres undefined)	–	–	–	–	–	–
CC1CCN(CC(=O)Nc2ccc(S(=O)(=O)N3CCCCC3)cc2)CC1	–	–	–	–	–	–
COc1ccccc1-n1c(CNC(=O)c2cccc([N+](=O)[O-])c2C)n[nH]c1=S	–	20µM	–	·	–	–
S=c1[nH]nc(Nc2cccc3ccccc23)s1	39.8µM	17.8µM	–	–	?	?
CCN(CC)S(=O)(=O)c1cccc(-c2n[nH]c(=S)n2C(C)COC)c1 (centres undefined)	–	3.55µM	–	·	–	–
CN(C)CCOCCP(=O)(c1ccccc1)c1ccccc1	–	–	–	–	–	–
O=C(N/N=C/c1ccco1)c1cccc(N2CCCC2=O)c1	–	–	–	–	–	–
CC(C)(C)NC(=O)CN1C(=O)/C(=C/c2ccccc2)SC1=S	–	–	–	?	–	–
Cc1ccc(Nc2nc(=O)c3cccnc3s2)cc1	–	–	–	–	–	–
Oc1ccccc1C(=S)N1CCCCCC1	–	–	–	·	?	–
CCOc1ccc(N2CC(c3nc4ccccc4n3Cc3cccc(Cl)c3)CC2=O)cc1 (centres undefined)	–	–	–	·	·	–
C[n+]1ccccc1/C=C/c1ccccc1Cl	–	–	–	–	–	56.2µM
OCCN(Cc1ccccc1)Cc1cccc(C(F)(F)F)c1	?	7.9µM	–	·	–	?
COc1ccc(CSCCc2n[nH]c(=S)n2-c2ccccc2)cc1	–	50.1µM	–	?	–	?
Cc1cc(CNC(=O)c2cccc([N+](=O)[O-])c2C)c2ccccc2n1	–	–	–	–	–	–
COc1ccc(NC(=O)c2cc(S(=O)(=O)N3CCCC3)ccc2OC)cc1	–	?	–	·	16.8µM	–
Cc1ccccc1-c1cncnc1NCc1ccccc1	·	·	–	·	·	·
CCOC(=O)c1sc2cccc(F)c2c1S(=O)(=O)Nc1ccccc1F	–	–	–	·	·	–
CCCCNc1ncnc2oc(-c3ccco3)c(-c3ccco3)c12	?	50.1µM	?	·	·	·
O=C(Sc1nnc(-c2ccccc2)o1)N1c2ccccc2Sc2ccccc21	–	50.1µM	–	–	67µM	?
Cc1cc(C)cc(NC(=O)NCCc2c(C)nn(C)c2C)c1	–	–	–	·	·	–
COc1ccc(NC(=O)CC2C(=O)N(c3ccc(F)cc3)C(=O)N2Cc2ccc3c(c2)OCO3)cc1 (centres undefined)	–	–	?	·	·	–
Cn1nc(C(=O)NCc2ccc(Cl)cc2)c2c1-c1ccccc1SC2	–	–	–	·	·	–
SMILES	HP1b binding inh	JMJD2A Tudor inh	VDR inhibitor	L3MBTL1 inh	PLK1 PBD inh	BAZ2B block
CCOc1ccc(C2=CSC3=NCCN23)cc1[N+](=O)[O-]	–	–	–	·	–	–
COc1ccc(Br)cc1CNC(=O)c1ccc2c(c1)nc1n2CCCCC1	–	–	–	·	·	–
COc1ccc(S(=O)(=O)N2CCC(C(=O)N[C@H](C(=O)N3CCCC3)C(C)C)CC2)cc1	–	?	–	·	26.7µM	–
COc1ccccc1-n1cnnc1SCC(=O)Nc1ncc(Cl)cc1Cl	–	50µM	–	–	30µM	–
Brc1ccc(-c2nn3c(-c4ccncc4)nnc3s2)o1	·	·	·	–	·	–
O=C(O)c1ccccc1NS(=O)(=O)c1ccc(N/N=C/c2cccc(O)c2O)c([N+](=O)[O-])c1	?	20µM	–	·	?	·
C/C(=N\O)C(C)(C)Nc1ccc(Br)cc1	–	–	–	–	–	–
Cc1nc(N2CCCCC2)sc1C(=O)c1cccc([N+](=O)[O-])c1	?	?	–	–	–	40µM
COc1ccc(C(=O)COC(=O)[C@H](C)Nc2ccc(C(F)(F)F)cc2[N+](=O)[O-])c(OC)c1	–	–	–	–	–	50µM
CC(=O)C1=C(O)CC(C)(C)CC1=NCCc1nc2ccccc2[nH]1	–	–	–	–	–	–
C(=N\Nc1nc(-c2ccccc2)cs1)/c1ccco1	?	?	–	?	–	40µM
Fc1ccc(CN2CCCCCC2)c(F)c1	?	?	–	–	–	?
Cc1cccc(NC(=O)C2CC(=O)n3cnnc3S2)c1 (centres undefined)	–	35.5µM	–	·	?	?
COc1cc(C(=O)N(Cc2ccc(N(C)C)cc2)CC2CCCO2)cc(OC)c1OC (centres undefined)	–	–	–	·	·	79µM
c1ccc(CN2CCC3CC2c2cc(N4CCCCC4)ccc23)cc1 (centres undefined)	·	·	·	·	–	·
Cc1ccc(Cl)cc1N1CCN(C(=O)CSc2ccsc2[N+](=O)[O-])CC1	–	?	–	?	–	50µM
COC(=O)c1ccc(/C=C/c2c(-c3ccsc3)sc3ccccc23)cc1	–	–	?	–	–	–
CC(c1nc2ccccc2n1Cc1ccccc1)N1CCCCC1 (centres undefined)	–	–	–	·	–	–
COC(=O)Nc1ccc(S(=O)(=O)N(CCO)CC(F)(F)C(F)F)cc1	–	–	–	?	–	–
C(=N\Nc1nc(-c2ccccc2)cs1)/c1cccs1	–	–	–	–	30µM	?
CCOC(=O)c1sc(NC(=O)CSc2nnc(-c3ccco3)n2CC)c(C(=O)OCC)c1C	–	–	–	–	–	?
O=C(N[C@H]1CCCc2ccccc21)O[C@@H]1C(=O)c2cc(Br)ccc2O[C@H]1c1ccc2c(c1)OCO2	·	·	–	·	·	·
